LASV entry inh: inhibitors of Lassa virus binding or cell entry | Lassa virus pseudotype entry inhibition, cell reporter | Potency, µM (top dose mostly 37.9 µM), for the others: at the top dose activity change, negative = inhibition, most hits filed as inhibitors | 300,000 compounds, 1.2% hits; calls by dose curve; tested in HEK293 cells; also: potency is read from the fitted curve at half-maximal effect; % is scaled to controls: 0 for no effect and ±100 for the full control effect; nearly all actives have a fitted effect of over 50% in size
Pf growth 48h: P. falciparum growth inhibition at 48 hours (one generation); Potency, µM (series often up to 28.7 µM), for inactives: at the top dose activity change, negative = inhibition, actives largely listed as inhibitors; 310,000 compounds, 5.9% hits; P. falciparum luciferase growth in erythrocytes, 48 h; also: potency is read from the fitted curve at half-maximal effect; % is scaled to controls: 0 for no effect and ±100 for the full control effect
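Erythrocytes infected with P. falciparum carrying an integrated firefly luciferase reporter (2% hematocrit, 0.1% parasitemia final) were exposed to compounds in RPMI 1640 with 0.5% Albumax at 37 C, 5% CO2. Growth inhibition was scored as reduced luminescence.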
Marburg entry inh: blocks Marburg virus binding to or entry into cells; AID 540276; Potency, µM (titrated, usually from 37.8 µM), inactives show at the highest dose activity change, negative = inhibition, usual class: inhibitors; 300,000 compounds, 1.8% hits; Marburg virus pseudotyped entry inhibition, cell reporter; calls by dose curve; tested in HEK293 cells; also: potency is read from the fitted curve at half-maximal effect; % is scaled to controls: 0 for no effect and ±100 for the full control effect
Pf growth 96h: P. falciparum growth inhibition at 96 hours; Potency, µM (titrated, usually from 28.7 µM), inactives show top-dose activity change, negative = inhibition, usual class: inhibitors; P. falciparum luciferase reporter growth, 96 h; 320,000 compounds, 6.9% hits; also: potency is read from the fitted curve at half-maximal effect; % is scaled to controls: 0 for no effect and ±100 for the full control effect
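P. falciparum expressing integrated firefly luciferase, in erythrocytes at 2% hematocrit, 0.05% parasitemia, incubated with compounds 96 h at 37 C, 5% CO2. Growth inhibition read as loss of luminescence; two-generation exposure targets delayed-death apicoplast inhibitors.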
Shiga toxin inh: blocks Shiga toxin action in Vero cells; 290,000 compounds, 9.2% hits; inhibition, % at 38.7 µM; Vero cells, Shiga toxin protein synthesis inhibition reporter; in the data active = inhibition mostly above about 28%, no sharp cut-off; inactive = mostly below about 43%; also: 0% is about no effect
CHX counter: counter-screen hit for Shiga toxin inhibitors, cycloheximide; cell reporter, cycloheximide protein synthesis inhibition counterscreen; 300,000 compounds, 12% hits; max response, %; AID 2314; in the data active = max response mostly above about 13%, no sharp cut-off; inactive = mostly below about 14%; also: read at 38.3 µM for the half of the compounds with a filed dose; 0% is about no effect
Numbers without * were called inactive; i = inactive; u = inconclusive; x = no result shown; [ ] = another dose, or the depositor's remark. A selection: hits, their analogues and other compounds. The true share with any hit is near 19%. Unless noted, calls follow the shape of the dose curve; as a rule, active = well fitted inhibition curve with a large enough effect; inconclusive = small, poorly fitted or top-dose-only effect, or another doubt; inactive = no such curve, though single readings can be large or run the other way.

SMILES	LASV entry inh	Pf growth 48h	Marburg entry inh	Pf growth 96h	Shiga toxin inh	CHX counter
COc1cc2c(cc1OC)CN(C(=O)CSc1ccccc1C)CC2	2.5%	x	15.6%	x	x	x
CCCc1cc(=O)[nH]c(SCC(=O)c2cc(C)n(C)c2C)n1	3.3%	x	-2.1%	-5.0%	-8.8	1.1
O=C(Nc1cccc(F)c1)c1ccc2snnc2c1	u	x	3.5%[46.1 µM]	x	x	x
COC(=O)c1ccc([N+](=O)[O-])c(CS(=O)(=O)c2ccc(Cl)cc2)c1	10.8%[46.1 µM]	-16.2%	5.6%[46.1 µM]	12.1%	-5.9	-1.7
O=C(c1ccc(COc2c(F)c(F)cc(F)c2F)o1)N1CCN(c2ccccc2)CC1	u	u	u	-11.0%	-3.6	4.9
N/C(=N\c1nc2ccccc2o1)NC(=O)c1ccccc1Br	-13.6%[46.1 µM]	74.7%	u	28.8%	80.5*	32.7*
O=C(CCn1cccn1)Nc1ccc2c(c1)OCCO2	x	97.8%	x	2.6%	91.9*	56.8*
Cc1nc(-n2nc(C)c(Cc3ccc(Cl)cc3)c2C)sc1C(=O)N1CCC(C)CC1	5.5%[46.1 µM]	x	10.4%[46.1 µM]	x	x	x
CC(C)(O)c1[nH]c2cc(C(F)(F)F)ccc2c1C(C)(C)O	x	42.7%	x	22.3%	37.1*	8.8
CCOc1ccc(CCNC(=O)c2cccc(S(=O)(=O)N3CC(C)OC(C)C3)c2)cc1OCC (centres undefined)	-26.1%	9.28µM*	u	10.4µM*	x	x
CCOC(=O)NC(O)C(=O)c1ccc(F)cc1 (centres undefined)	-0.3%	-17.8%	-10.4%	u	-19.5	2.2
CCC(CC)C(=O)NCCc1cc2cc(C)c(C)cc2[nH]c1=O	x	7.2%	x	3.7%	-1.1	-1.6
CC1CCCCN1C(=O)CSc1nnc(-c2cccnc2)n1C1CCCCC1 (centres undefined)	-2.6%	6.9%	-7.6%	x	-5.5	-1.1
N#C/C(=C\c1ccc(F)c(F)c1)C(=O)NC1CCCCC1	-1.5%	1.6%	u	19.0%	-13.1	-0.7
Cn1c(CNc2ccc(O)cc2)nc2ccccc21	x	11.6%[0.00184 µM]	x	-20.5%	75.3*	19.4*
CC1CCN(CCCOc2ccc(Br)cc2Cl)CC1	u	-22.4%	u	-11.3%	29.3*	21.7*
c1ccc(NCc2ccccn2)cc1	u	22.2%	23.7%	-0.4%	94.9*	18.4*
CCC1=C(OC(=O)N(CC)CC)N2C(=O)OC(=NCCc3c[nH]c4ccccc34)[C@]2(Cc2ccccc2)[C@H]2C1=CC[C@H]1C(=O)N(CC(=O)OC)C(=O)[C@H]12	x	5.22µM*	x	13.1µM*	-1.4	-3.4
CCOc1ccc(CCNC(=O)c2cn(C)c3ccc(S(=O)(=O)N4CCOCC4)cc3c2=O)cc1OCC	8.5%[46.1 µM]	11.7µM*	-23.6%[46.1 µM]	u	14.9	0.6
Clc1cccc(NCc2cn3cccnc3n2)c1	-4.6%	0.0%	3.6%[46.1 µM]	0.0%	18.5	27.0*
Nc1nc(CN2CCN(c3cccc(Cl)c3)CC2)nc(N2CCCc3ccccc32)n1	-6.3%	u	u	x	-19.9	-2.2
CC(=O)Nc1ccc(NC(=O)c2ccc(N(C)S(=O)(=O)c3ccc(C)cc3)cc2)cc1	11.2%	0.8%	-21.0%	10.4µM*	-31.4	-1.4
Cc1cccc(OCCN2C(=O)C(=O)c3cccc(C)c32)c1	12.2%	-16.2%	u	8.9%	-8.3	-0.6
COc1ccc(/C(N)=N/OC(=O)CN(C)S(=O)(=O)c2ccccc2)cc1	-5.6%	15.3%	-1.3%[46.1 µM]	-1.2%	40.9	14.2
O=C(NCCCNc1ccc([N+](=O)[O-])cc1)C(F)(F)F	0.8%	-29.7%	u	216.7%	27.5	24.6
SMILES	LASV entry inh	Pf growth 48h	Marburg entry inh	Pf growth 96h	Shiga toxin inh	CHX counter
O=Nc1c2cc(-c3ccccc3)[nH]nc-2c2ccccc12	x	226.3%	x	499.7%	101.3*	37.3*
CN(c1ccccc1)c1ccc(/C=C(\CCC(=O)O)c2nc3ccccc3s2)cc1[N+](=O)[O-]	2.3%	3.5%	-11.3%	-5.0%	21.3	16.5*
O=C(N/N=C/c1ccc2c(c1)OCO2)c1ccc(NC(=O)c2ccccc2Cl)cc1	u	u	-3.3%[46.1 µM]	-12.5%	25.0	11.5
Cc1ccc(S(=O)(=O)N2CCN(c3ccnc4cc(Cl)ccc34)CC2)cc1C	-1.7%[46.1 µM]	u	u	8.1%	-4.6	0.9
O=C(Nc1ccc(F)cc1)C1CCCN(S(=O)(=O)c2cccc3nonc23)C1 (centres undefined)	0.5%	-20.2%	4.3%[46.1 µM]	3.7µM*	-6.3	-0.7
CC1CCCC(C)N1NC(=O)Cc1ccccc1 (centres undefined)	0.9%	-7.8%	3.0%[46.1 µM]	20.2%	8.8	-1.5
C/C(=N\Nc1ccccc1)c1c(O)[nH]c(=O)[nH]c1=O	u	-21.0%	u	7.1%	10.0	7.9
O=C(CSCc1cnn(-c2ccccc2)c1-n1cccc1)NCc1cccs1	-28.6%	x	9.4%	4.65µM*	-6.6	-0.8
COc1cc(CNC(C)C23CC4CC(CC(C4)C2)C3)ccc1OCC(=O)NC(C)(C)C (centres undefined)	u	10.4µM*	6.31µM*	-0.7%	3.6	-3.9
Cc1ccc(NC(=O)CSc2ccc(C(N)=O)cc2[N+](=O)[O-])cc1	8.6%	57.0%	-17.1%	28.9%	43.1*	27.3
C=CCNC(=O)c1ccc(-c2nc3ccccc3nc2-c2ccccc2)cc1	-10.2%[46.1 µM]	x	-14.9%[46.1 µM]	x	x	x
Cc1cc(C(F)F)n2nc(C(=O)Nc3ccc(S(=O)(=O)N4CCCC4)cc3)nc2n1	16.5%	-23.4%	0.8%	0.2%	-2.8	-2.5
O=C(COc1ccc(Cc2ccccc2)cc1)c1ccc(F)cc1	u	1.9%	u	5.22µM*	-17.0	34.8*
CC1(C)Cc2c(C#N)c(N3CCN(C(=O)c4ccco4)CC3)nc(-c3ccco3)c2CS1	-9.2%	4.65µM*	-11.2%	u	-8.7	-0.1
Cc1ccc([N+](=O)[O-])cc1NC(=O)c1ccoc1C	14.1%	2.4%	u	22.6%	48.3*	35.2*
OC1CCCN(c2c3c(nc4cc(-c5cccc(F)c5)nn24)CCCC3)C1 (centres undefined)	u	u	u	u	79.7*	56.5*
COc1ccc(CCNC(=O)CSc2nc3[nH]ncc3c(=O)n2-c2ccc(C)c(Cl)c2)cc1OC	x	-80.6%	x	u	96.4*	40.7*
O=C(O)CCCCCNC(=O)c1cccc(Br)c1	9.5%	1.1%	3.7%	17.0%	-1.1	-2.5
O=C(Nc1ccccc1)N1CCCC(c2nc(-c3cccs3)no2)C1 (centres undefined)	2.1%	20.9%	14.5%	x	80.5*	18.8*
Cc1[nH]c2ccccc2c1C(=O)C(=O)N1CCN(c2ccccc2F)CC1	x	11.8%	x	u	-6.3	-2.9
COc1ccc(OC)c(CCNC(=O)Cn2ccc3cc(S(=O)(=O)N4CCCC4)ccc32)c1	x	u	x	u	-10.7	-3.9
Cc1ccc(O)c(C2=NCCNC(C(F)(F)F)=C2)c1	14.5%	x	11.4%	u	2.3	-3.7
Cn1c(=O)c2c(nc(N3CCc4ccccc4C3)n2Cc2ccccc2F)n(C)c1=O	-14.4%	13.1µM*	-9.2%	-21.5%	0.9	-2.9
Cc1ccc(CNC(=O)c2sc3nc4c(c(C(F)(F)F)c3c2N)CCC4)cc1	0.5%	11.5%	-1.6%	76.2%	-14.3	-3.4
O=C(Nc1ccc(C(F)(F)F)cc1)OC1CN2CCC1CC2 (centres undefined)	-4.3%	u	-24.2%[46.1 µM]	u	54.7*	31.9*
C[C@H](NC(=O)c1[nH]cnc1C(=O)Nc1ccc(CNC(=O)OC(C)(C)C)cc1)C(=O)OC(C)(C)C	x	13.1µM*	x	9.28µM*	2.3	-3.2
